Values joined by “and” are separate entries in the source; they are usually repeats but may differ in a detail not shown here. Equal entries are not always repeated. Records with an inconclusive call do not appear. Some structures have more than one record in an assay (separate samples or runs), and their calls can disagree. Active and inactive are the calls of the source. How the source made its calls: active means hit-call score of the fitted dose curve at least 0.9, where 1 is the maximum; inconclusive means response in the unintended direction; inactive means score below 0.9.
Each molecule was assayed against Estrogen receptor (Homo sapiens) + Estrogen receptor beta (Homo sapiens) (UniProt P03372+Q92731) (assay: OT_ER_ERaERb_1440: Odyssey Thera (OT) 24-hour HEK293T Protein-Complementation Assay for Estrogen Receptor-alpha/-beta Homodimer (AID 2283356);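 further: heteromer of ER alpha and ER beta binding domains; hits raise reporter fluorescence and both agonists and antagonists give an increase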).
Estrogen receptor (Homo sapiens) + Estrogen receptor beta (Homo sapiens), sequence (P03372 whole entry, looked up, the tested form may be a part): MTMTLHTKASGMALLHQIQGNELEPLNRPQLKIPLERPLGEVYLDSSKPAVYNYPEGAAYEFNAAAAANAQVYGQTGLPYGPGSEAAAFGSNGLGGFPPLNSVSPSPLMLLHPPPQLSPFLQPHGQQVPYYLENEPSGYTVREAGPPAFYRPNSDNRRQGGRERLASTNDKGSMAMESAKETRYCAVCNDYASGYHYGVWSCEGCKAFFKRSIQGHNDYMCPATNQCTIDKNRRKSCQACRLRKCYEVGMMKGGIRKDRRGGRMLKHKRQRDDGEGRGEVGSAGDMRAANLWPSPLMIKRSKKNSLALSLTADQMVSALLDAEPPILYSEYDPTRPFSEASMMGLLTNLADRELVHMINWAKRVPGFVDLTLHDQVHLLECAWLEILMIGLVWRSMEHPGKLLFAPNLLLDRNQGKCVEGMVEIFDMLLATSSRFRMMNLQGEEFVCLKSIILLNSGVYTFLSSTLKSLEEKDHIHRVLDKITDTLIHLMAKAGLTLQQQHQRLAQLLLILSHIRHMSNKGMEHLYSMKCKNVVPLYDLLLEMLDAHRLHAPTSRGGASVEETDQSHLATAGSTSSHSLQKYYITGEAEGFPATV
Estrogen receptor (Homo sapiens) + Estrogen receptor beta (Homo sapiens), sequence (Q92731 whole entry, looked up, the tested form may be a part): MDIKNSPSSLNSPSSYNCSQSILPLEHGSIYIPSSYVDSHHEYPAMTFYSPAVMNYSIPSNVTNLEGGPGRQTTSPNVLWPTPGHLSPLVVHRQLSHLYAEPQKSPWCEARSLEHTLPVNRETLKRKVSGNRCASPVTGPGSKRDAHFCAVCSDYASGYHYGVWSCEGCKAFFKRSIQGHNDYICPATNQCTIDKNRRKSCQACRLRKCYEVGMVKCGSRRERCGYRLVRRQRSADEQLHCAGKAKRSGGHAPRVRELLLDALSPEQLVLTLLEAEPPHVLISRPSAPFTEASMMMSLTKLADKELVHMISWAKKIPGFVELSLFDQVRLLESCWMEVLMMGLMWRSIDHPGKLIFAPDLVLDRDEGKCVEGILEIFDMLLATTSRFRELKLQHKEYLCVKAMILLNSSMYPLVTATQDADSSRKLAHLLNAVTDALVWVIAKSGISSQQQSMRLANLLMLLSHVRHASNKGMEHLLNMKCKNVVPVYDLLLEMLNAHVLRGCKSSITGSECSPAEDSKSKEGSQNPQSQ
Method in brief: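 Readout: mean fluorescence intensity in nucleus (agonists) or nucleus plus cytoplasm (antagonists), read by laser scanning cytometer after 24 h compound exposure of HEK293T cells carrying ERα/ERβ LBD fragment-complementation constructs; DMSO baseline.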

Row | SMILES | AC50 | outcome
1 | CCCCCCCc1ccc(O)cc1 | 15.3 µM (active) and 11.3 µM (active) | inactive
2 | O=C(O)CF |  | inactive
3 | Cc1ccc(O)cc1C |  | inactive
4 | CCOC(=O)c1ccccc1N |  | inactive
5 | O=C(O)C1C(C(=O)O)C2(Cl)C(Cl)=C(Cl)C1(Cl)C2(Cl)Cl (centres undefined) |  | inactive
6 | CCNc1nc(Cl)nc(NC(C)(C)C)n1 |  | inactive
7 | CCCCC(CC)COP(=O)(Oc1ccccc1)Oc1ccccc1 (centres undefined) | 50 µM (active) | 
8 | CCC(C)(C)c1ccc(O)cc1 | 7.2 µM (active) | 
9 | O=P1(N(CCCl)CCCl)NCCCO1 (centres undefined) |  | inactive
10 | O=S(=O)(c1ccc(O)cc1)c1ccc(O)cc1 | 29.2 µM (active) | 
11 | O=[N+]([O-])c1ccccc1 |  | inactive
12 | ClC(Cl)(Cl)c1ccccc1 |  | inactive
13 | O=P(Oc1ccccc1)(Oc1ccccc1)Oc1ccccc1 | 12.4 µM (active) | 
14 | CCOP(=S)(Oc1ccc([N+](=O)[O-])cc1)c1ccccc1 (centres undefined) | 14.1 µM (active) | 
15 | CCCCN(CCCC)SN(C)C(=O)Oc1cccc2c1OC(C)(C)C2 |  | inactive
16 | CCOP(=S)(OCC)SCSCC |  | inactive

Row | SMILES | AC50 | outcome
17 | CCCCc1ccccc1 |  | inactive
18 | COC(N)=O |  | inactive
19 | c1nc[nH]n1 |  | inactive
20 | CC1(C)CN=C(NN=C(/C=C/c2ccc(C(F)(F)F)cc2)/C=C/c2ccc(C(F)(F)F)cc2)NC1 |  | inactive
21 | c1ccc2c(c1)Nc1ccccc1S2 |  | inactive
22 | CCCCN(CC)C(=O)SCCC |  | inactive
23 | O=NN1CCCC1 |  | inactive
24 | O=S1(=O)OCC2C(CO1)C1(Cl)C(Cl)=C(Cl)C2(Cl)C1(Cl)Cl (centres undefined) | 86.8 µM (active) | 
25 | c1cc2c3c(cccc3c1)CC2 |  | inactive
26 | CC(C)(C)OOC(C)(C)C |  | inactive
27 | CCCCc1ccc(O)cc1 | 31.4 µM (active) | 
28 | CCCCC(CC)COC(=O)c1c(Br)c(Br)c(Br)c(Br)c1C(=O)OCC(CC)CCCC (centres undefined) |  | inactive
29 | CC(Cl)(Cl)C(=O)O |  | inactive
30 | O=C(CBr)OCc1ccccc1 |  | inactive
31 | CCN(CC)c1ccccc1 |  | inactive

The molecules below were run against Estrogen receptor beta (Homo sapiens) (UniProt Q92731) (assay: OT_ER_ERbERb_0480: Odyssey Thera (OT) 8-hour HEK293T Protein-Complementation Assay for Estrogen Receptor-beta/-beta Homodimer (AID 2283357);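 further: active means signal gain over DMSO baseline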).
Estrogen receptor beta (Homo sapiens), sequence (Q92731 whole entry, looked up, the tested form may be a part): as above
Method in brief: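 Fluorescence intensity, nuclear for agonists and nuclear plus cytoplasmic for antagonists, was quantified by laser scanning cytometry versus vehicle after 8 h treatment. The cells were HEK293T stably carrying ER beta LBD fragment-complementation partners.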

Row | SMILES | AC50 | outcome
32 | CCCCCCCc1ccc(O)cc1 | 12.2 µM (active) and 13.3 µM (active) and 12.3 µM (active) | inactive
33 | O=C(O)CF |  | inactive
34 | Cc1ccc(O)cc1C |  | inactive
35 | CCOC(=O)c1ccccc1N |  | inactive
36 | O=C(O)C1C(C(=O)O)C2(Cl)C(Cl)=C(Cl)C1(Cl)C2(Cl)Cl (centres undefined) |  | inactive
37 | CCNc1nc(Cl)nc(NC(C)(C)C)n1 |  | inactive
38 | CCCCC(CC)COP(=O)(Oc1ccccc1)Oc1ccccc1 (centres undefined) |  | inactive
39 | CCC(C)(C)c1ccc(O)cc1 | 2.41 µM (active) | 
40 | O=P1(N(CCCl)CCCl)NCCCO1 (centres undefined) |  | inactive
41 | O=S(=O)(c1ccc(O)cc1)c1ccc(O)cc1 | 31.2 µM (active) | 
42 | O=[N+]([O-])c1ccccc1 |  | inactive
43 | ClC(Cl)(Cl)c1ccccc1 |  | inactive
44 | O=P(Oc1ccccc1)(Oc1ccccc1)Oc1ccccc1 | 12.2 µM (active) | 
45 | CCOP(=S)(Oc1ccc([N+](=O)[O-])cc1)c1ccccc1 (centres undefined) | 26.4 µM (active) | 
46 | CCCCN(CCCC)SN(C)C(=O)Oc1cccc2c1OC(C)(C)C2 |  | inactive
47 | CCOP(=S)(OCC)SCSCC |  | inactive

Row | SMILES | AC50 | outcome
48 | CCCCc1ccccc1 |  | inactive
49 | COC(N)=O |  | inactive
50 | c1nc[nH]n1 |  | inactive
51 | CC1(C)CN=C(NN=C(/C=C/c2ccc(C(F)(F)F)cc2)/C=C/c2ccc(C(F)(F)F)cc2)NC1 |  | inactive
52 | c1ccc2c(c1)Nc1ccccc1S2 |  | inactive
53 | CCCCN(CC)C(=O)SCCC |  | inactive
54 | O=NN1CCCC1 |  | inactive
55 | O=S1(=O)OCC2C(CO1)C1(Cl)C(Cl)=C(Cl)C2(Cl)C1(Cl)Cl (centres undefined) |  | inactive
56 | c1cc2c3c(cccc3c1)CC2 |  | inactive
57 | CC(C)(C)OOC(C)(C)C |  | inactive
58 | CCCCc1ccc(O)cc1 | 10.5 µM (active) | 
59 | CCCCC(CC)COC(=O)c1c(Br)c(Br)c(Br)c(Br)c1C(=O)OCC(CC)CCCC (centres undefined) |  | inactive
60 | CC(Cl)(Cl)C(=O)O |  | inactive
61 | O=C(CBr)OCc1ccccc1 |  | inactive
62 | CCN(CC)c1ccccc1 |  | inactive

Reference: PubChem BioAssay (EPA / NIEHS)
